The nature of experiment [1]: qHTS assay to identify aromatase inhibitors - cell viability counter screen (AID 743084).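 Note: cells stimulated with testosterone during compound exposure; nearly all actives have a fitted effect of over 55% in size.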 Note: potency is the fitted concentration of half-maximal effect. In general terms: Quantitative high-throughput screening tests each substance at several concentrations.
The target of experiment [2] is Aryl hydrocarbon receptor (Homo sapiens) (UniProt P35869). Put plainly: qHTS assay to identify small molecule that activate the aryl hydrocarbon receptor (AhR) signaling pathway (AID 743085).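 For activation: HG2L7.5c1 human HepG2 liver cells with stably integrated DRE-driven firefly reporter; series mostly up to about 70 µM.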 Note: nearly all actives have a fitted effect of over 15% in size. Note: potency is the fitted concentration of half-maximal effect. An outline of the steps: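 Measured in HG2L7.5c1 cells: CellTiter-Fluor signal (30 min incubation, 37C) for viability, then luciferase luminescence (30 min, room temperature). Compound contact time was 24 h at 37C, following a 5 h pre-incubation.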

The target of experiment [3] is Peroxisome proliferator-activated receptor gamma (Homo sapiens) (UniProt P37231). Description: qHTS assay to identify small molecule agonists of the peroxisome proliferator-activated receptor gamma (PPARg) signaling pathway (AID 743094; active = well fitted activation curve with a large enough effect in the signal ratio in the repeat runs, not every such curve was filed as active; the % refers to the signal ratio). An outline of the steps: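 HEK293H PPARg-bla cells, 5 h settle at 37C/5% CO2; compound (DMSO) 17 h, 37C; B/G FRET substrate 1 h RT; fluorescence intensity read-out. qHTS format.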

A short description of experiment [4]: qHTS assay to identify small molecule antagonists of the peroxisome proliferator-activated receptor gamma (PPARg) signaling pathway - cell viability counter screen (AID 743194). Note: nearly all actives have a fitted effect of over 55% in size. An outline of the steps: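 Viability was measured as CellTiter-Glo luminescence in GeneBLAzer PPARg UAS-bla HEK293H cells. These cells had been exposed 17 h at 37 C to compounds together with rosiglitazone at 50 nM final, with the beta-lactamase readout taken in the same wells.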

Experiment [5] is described as follows: qHTS assay for small molecule agonists of the antioxidant response element (ARE) signaling pathway (AID 743202; active = well fitted activation curve with a large enough effect in the signal ratio in the repeat runs, not every such curve was filed as active; the % refers to the signal ratio; note: potency is the fitted concentration of half-maximal effect). An outline of the steps:
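Beta-lactamase reporter activity, read as fluorescence intensity, reflects ARE/Nrf2 pathway induction in HepG2 cells after 16 h compound exposure at 37 C; substrate loading was 2 h at room temperature.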

The nature of experiment [6]: qHTS assay for small molecule agonists of the antioxidant response element (ARE) signaling pathway - cell viability counter screen (AID 743203; calls by dose curve; note: nearly all actives have a fitted effect of over 55% in size; note: potency is the fitted concentration of half-maximal effect). An outline of the steps: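 Luminescence read-out (CellTiter-Glo, 30 min at room temperature) measured cell viability in the same wells as the ARE beta-lactamase reporter. HepG2 ARE-bla cells were treated with compounds for 16 hrs at 37C/5% CO2.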

Experiment [7] is described as follows: qHTS assay for small molecule activators of the heat shock response signaling pathway - cell viability counter screen (AID 743209). Note: nearly all actives have a fitted effect of over 50% in size. An outline of the steps: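 HSE-bla HeLa; 1500 cells/well; overnight 37 C, 5% CO2; compound 5 h 37 C; LiveBLAzer B/G substrate 2.5 h RT; CellTiter-Glo 30 min RT; luminescence.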
The nature of experiment [8]: qHTS assay for small molecule activators of the heat shock response signaling pathway (AID 743210; active = well fitted activation curve with a large enough effect in the signal ratio in the repeat runs, with a control signal flat, not every such curve was filed as active; the % refers to the signal ratio; note: potency is the fitted concentration of half-maximal effect;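 for activation: HeLa cells with beta-lactamase reporter driven by heat shock elements; series mostly up to about 63 µM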). An outline of the steps: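 Fluorescence from a cleaved B/G FRET substrate (2.5 h, room temp) reports HSE-driven beta-lactamase in HeLa cells treated 5 h at 37 C with DMSO-dissolved compounds.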
Experiment [9] is described as follows: qHTS assay to identify small molecule that activate the aryl hydrocarbon receptor (AhR) signaling pathway - cell viability counter screen (AID 743086). For viability change, negative = cytotoxic: series mostly up to about 70 µM. Note: nearly all actives have a fitted effect of over 45% in size. Note: potency is the fitted concentration of half-maximal effect. An outline of the steps: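 Cytotoxicity counter screen: CellTiter-Fluor signal (30 min, 37 C) in 4000 HepG2 cells/well carrying the DRE-luciferase reporter, following 24 h compound exposure at 37 C.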
Experiment [10] deals with Peroxisome proliferator-activated receptor gamma (Homo sapiens) (UniProt P37231). Description: qHTS assay to identify small molecule antagonists of the peroxisome proliferator-activated receptor gamma (PPARg) signaling pathway (AID 743191; calls by dose curve; note: series mostly up to about 63 µM; nearly all actives have a fitted effect of over 30% in size). An outline of the steps: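 Beta-lactamase reporter under UAS control in HEK293H PPARg-bla cells; compound treatment 17 h at 37C. Read-out: fluorescence intensity after 1 h room-temperature incubation with LiveBLAzer B/G FRET substrate.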

Records with an inconclusive call do not appear. A number with no mark means an inactive call. Activity calls are given as the source filed them. Unless noted, calls come from the whole dose curve; as a rule, active = well fitted curve in the direction sought with a large enough effect in the repeat runs; inconclusive = weak or mixed curves; inactive = no such curve, though single readings can be large; an effect the other way counts as inactive or inconclusive.
% is set by controls: 0 for no effect and ±100 for the full control effect.

Sequence of Aryl hydrocarbon receptor (Homo sapiens) (P35869 whole entry, looked up): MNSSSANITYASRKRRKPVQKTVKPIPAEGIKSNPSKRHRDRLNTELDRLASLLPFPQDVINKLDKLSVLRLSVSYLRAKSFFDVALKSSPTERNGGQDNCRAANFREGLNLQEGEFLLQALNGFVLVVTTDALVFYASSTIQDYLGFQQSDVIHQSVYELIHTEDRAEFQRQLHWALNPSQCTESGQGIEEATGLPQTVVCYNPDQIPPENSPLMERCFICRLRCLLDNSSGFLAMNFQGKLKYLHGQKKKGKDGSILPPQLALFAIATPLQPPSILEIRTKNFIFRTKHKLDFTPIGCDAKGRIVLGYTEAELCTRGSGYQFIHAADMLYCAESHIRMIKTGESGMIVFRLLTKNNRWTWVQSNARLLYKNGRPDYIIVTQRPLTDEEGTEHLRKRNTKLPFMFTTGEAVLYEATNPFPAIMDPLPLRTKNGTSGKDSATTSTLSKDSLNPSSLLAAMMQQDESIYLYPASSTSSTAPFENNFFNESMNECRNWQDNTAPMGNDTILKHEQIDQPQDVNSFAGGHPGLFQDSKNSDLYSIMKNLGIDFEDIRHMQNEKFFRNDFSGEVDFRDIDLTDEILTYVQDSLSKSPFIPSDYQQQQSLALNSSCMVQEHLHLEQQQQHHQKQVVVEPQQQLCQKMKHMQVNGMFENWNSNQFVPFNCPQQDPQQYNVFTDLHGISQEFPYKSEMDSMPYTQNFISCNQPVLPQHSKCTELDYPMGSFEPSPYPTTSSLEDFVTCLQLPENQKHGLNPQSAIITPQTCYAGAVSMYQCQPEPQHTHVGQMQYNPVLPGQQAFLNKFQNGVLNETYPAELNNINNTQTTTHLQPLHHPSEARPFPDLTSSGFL
Sequence of Peroxisome proliferator-activated receptor gamma (Homo sapiens) (P37231 whole entry, looked up): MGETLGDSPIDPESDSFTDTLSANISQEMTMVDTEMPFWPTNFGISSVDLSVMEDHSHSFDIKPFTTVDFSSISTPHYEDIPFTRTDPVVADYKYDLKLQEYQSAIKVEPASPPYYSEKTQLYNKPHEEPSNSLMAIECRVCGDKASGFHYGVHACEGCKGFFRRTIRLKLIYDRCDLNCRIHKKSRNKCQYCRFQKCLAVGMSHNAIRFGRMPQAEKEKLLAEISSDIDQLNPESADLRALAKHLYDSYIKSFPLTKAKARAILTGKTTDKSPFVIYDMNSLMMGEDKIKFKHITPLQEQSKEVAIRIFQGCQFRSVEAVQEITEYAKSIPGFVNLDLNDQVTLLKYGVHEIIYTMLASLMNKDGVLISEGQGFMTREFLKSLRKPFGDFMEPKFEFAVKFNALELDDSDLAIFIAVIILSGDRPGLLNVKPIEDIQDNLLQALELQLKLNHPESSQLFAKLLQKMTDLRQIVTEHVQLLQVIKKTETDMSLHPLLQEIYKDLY

Take `NC(=O)Cn1c(=O)cc(CCN2CCN(c3nccc4sccc34)CC2)c2ccc(F)cc21`: the Potency result in experiment [1], in experiment [2], in experiment [3], in experiment [4], in [5] and in [6] was “inactive” in each case. Further, the Potency result in [7] and in [8] was “inactive” each time.
With `C=CC(=C)CCCC(C)(C)OC(C)=O`, the Potency result in [1], in [9], in experiment [3], in experiment [10], in [4] and in experiment [5] was “inactive” each time. Further, the Potency result in [6], in experiment [7] and in experiment [8] was “inactive” throughout.
With `O=C(NCCCN1CCOCC1)c1ccc(Cl)cc1`, the Potency result in experiment [1], in experiment [9], in [3], in [10], in experiment [4] and in [5] was “inactive” in each case. The Potency entry in experiment [6], in experiment [7] and in experiment [8] was “inactive” each time.
Consider `CCOc1cc(N)c(Cl)cc1C(=O)NCC1CN(Cc2ccc(F)cc2)CCO1` (configuration not stated), for which the Potency result in experiment [1], in experiment [9], in [4], in [6] and in [8] was “inactive” each time. Further, in experiment [2], the Potency is 0.266 µM (active).
For the molecule `CC(=O)Oc1ccc(C(=C2CCCCC2)c2ccc(OC(C)=O)cc2)cc1`, the Potency entry in experiment [1], in experiment [2], in experiment [9], in experiment [6] and in experiment [7] was “inactive” each time. In addition, the Potency is 29.8 µM (active) in [5] and 26.6 µM (active) in experiment [8].
Consider `CCCCCCCC/C=C\CCCCCCCC(=O)OC`, for which the Potency entry in experiment [1], in experiment [9], in experiment [3], in experiment [10], in experiment [4] and in experiment [5] was “inactive” each time. Also, the Potency result in experiment [6], in experiment [7] and in experiment [8] was “inactive” in each case.
As for `COc1ccc(CCC(=O)c2c(O)cc(O[C@@H]3O[C@H](CO)[C@@H](O)[C@H](O)[C@H]3O[C@@H]3O[C@@H](C)[C@H](O)[C@@H](O)[C@H]3O)cc2O)cc1O`, the Potency entry in experiment [1], in experiment [9], in experiment [3], in experiment [10], in [4] and in [5] was “inactive” each time. In addition, the Potency result in experiment [6] and in experiment [8] was “inactive” each time.
Regarding `CN1CCN(CCCN2c3ccccc3Sc3ccc(S(=O)(=O)N(C)C)cc32)CC1`, the Potency result in experiment [1], in [2], in [9] and in experiment [8] was “inactive” throughout. Further, the Potency in experiment [6] is 26.6 µM (active).
Turning to `Cc1cc(S(=O)(=O)O)ccc1N=Nc1c(O)ccc2ccccc12`, the Potency was 27.3 µM (active) in [1] and 24.3 µM (active) in experiment [9]. The Potency result in [3], in experiment [10], in experiment [4], in [5], in experiment [6] and in [7] was “inactive” throughout. Further, the Potency result in [8] is “inactive”.
Turning to `CC1(C)C(=O)N(Br)C(=O)N1Cl`, the Potency result in [1], in experiment [2], in [10], in experiment [6], in experiment [7] and in experiment [8] was “inactive” in each case.
Take `Fc1c(F)c(F)c(Br)c(F)c1F`: the Potency result in experiment [1], in experiment [9], in [3], in [10], in experiment [4] and in experiment [6] was “inactive” each time. In addition, in experiment [8], the Potency result is “inactive”.
Take `CCCCN(CCCC)CCCOC(=O)c1ccc(N)cc1`: the Potency entry in experiment [1], in experiment [9], in experiment [3], in experiment [10], in experiment [4] and in [5] was “inactive” in each case. For the same molecule, the Potency result in experiment [6] and in experiment [7] was “inactive” throughout.
Consider `CC(CCc1ccc2c(c1)OCO2)NN` (configuration not stated), for which the Potency result in [1], in [9], in [3], in experiment [10], in experiment [4] and in experiment [6] was “inactive” throughout. For the same molecule, the Potency result in experiment [7] and in experiment [8] was “inactive” in each case.
Turning to `C=CCCCCCCCCCCCCCCCC`, the activity change, negative = cytotoxicity was 17.8% [at 8.47 µM] in [1], 1.33% [at 5.95 µM] in experiment [4] and 11.1% [at 5.95 µM] in experiment [7]. The viability change, negative = cytotoxic is -2.48% [at 8.47 µM] in experiment [9] and -4.17% [at 8.36 µM] in experiment [6]. Besides, the activation in [3] was -3.71% [at 7.08 µM]; in experiment [8], -2.33% [at 5.95 µM]. Further, the ratio activity, negative = inhibition in [10] was 1.33% [at 5.95 µM].
For the molecule `CCCCC(=O)O[C@]1(C(=O)CO)[C@@H](C)C[C@H]2[C@@H]3CCC4=CC(=O)C=C[C@]4(C)[C@@]3(F)[C@@H](O)C[C@@]21C`, the Potency entry in experiment [1], in experiment [9], in experiment [3], in experiment [10], in [4] and in experiment [6] was “inactive” throughout. The Potency entry in experiment [7] and in [8] was “inactive” in each case.
In the case of `CC(=N\O)/C(C)=N/O`, the Potency result in experiment [1], in experiment [2], in experiment [3], in [10], in experiment [6] and in [7] was “inactive” each time. Further, the Potency result in [8] is “inactive”.
`CCc1cccc(N(C)C(N)=Nc2cccc3ccccc23)c1`: the Potency entry in experiment [1], in experiment [2], in [4], in [6], in [7] and in experiment [8] was “inactive” each time.
For the molecule `Cc1ccc(S)cc1`, the Potency result in experiment [1], in experiment [9], in [3], in experiment [10], in experiment [4] and in experiment [5] was “inactive” in each case. Moreover, the Potency entry in [6] was “inactive”.
Take `CCOC(=O)OCC`: the Potency entry in experiment [1], in [9], in experiment [3], in experiment [10], in experiment [4] and in experiment [5] was “inactive” throughout. Further, the Potency entry in experiment [6], in [7] and in [8] was “inactive” throughout.
For `O=C(O)Cc1ccc(-c2ccccc2)cc1`, the Potency result in experiment [1], in experiment [2], in experiment [9], in experiment [6], in [7] and in [8] was “inactive” each time.
For `CC1CN(c2cc3c(cc2F)c(=O)c(C(=O)O)cn3-c2ccc(F)cc2F)CCN1` (configuration not stated), the Potency result in experiment [1], in [9] and in experiment [3] was “inactive” throughout. Further, in [10], the ratio activity, negative = inhibition was 15.7% [at 5.95 µM]. Also, the activity change, negative = cytotoxicity is 5.03% [at 5.95 µM] in experiment [4] and -28.5% [at 5.95 µM] in experiment [7]. The activation is 0.815% [at 8.36 µM] in [5] and 0.895% [at 5.95 µM] in experiment [8]. Also, in experiment [6], the viability change, negative = cytotoxic is -0.948% [at 8.36 µM].
With `CC(=O)Nc1ccccc1C`, the Potency result in experiment [1], in experiment [9], in experiment [3], in experiment [10], in [4] and in experiment [5] was “inactive” throughout. In addition, the Potency result in experiment [6], in experiment [7] and in experiment [8] was “inactive” throughout.
For `CC1=NN(c2ccc(C(=O)O)cc2)C(=O)C1`, the Potency result in experiment [1], in experiment [9], in [3], in [10], in experiment [4] and in experiment [5] was “inactive” throughout. Also, the Potency entry in experiment [6], in experiment [7] and in experiment [8] was “inactive” in each case.
On to `CO[C@H]1C=CO[C@@]2(C)Oc3c(C)c(O)c4c(O)c(c5c(c4c3C2=O)=NC2(CCN(CC(C)C)CC2)N=5)NC(=O)/C(C)=C\C=C/[C@H](C)[C@H](O)[C@@H](C)[C@@H](O)[C@@H](C)[C@H](OC(C)=O)[C@@H]1C`, for which the Potency is 30 µM (active) in [1] and 15 µM (active) in experiment [9]. Further, the Potency entry in [2], in [4] and in [8] was “inactive” in each case.
`C(=C\c1ccccc1)/CN1CCN(C(c2ccccc2)c2ccccc2)CC1`: the Potency entry in experiment [1], in [2], in [9], in experiment [6] and in experiment [7] was “inactive” in each case.
